This note sets out measurements from PubChem BioAssay (Tox21).

A number with no mark means an inactive call. Inconclusive results are not listed. Entries that show only a call come without a potency. The source made the active and inactive calls. The call rests on the fitted dose curve.

Sequence of Acetylcholinesterase (Homo sapiens) (P22303 whole entry, looked up): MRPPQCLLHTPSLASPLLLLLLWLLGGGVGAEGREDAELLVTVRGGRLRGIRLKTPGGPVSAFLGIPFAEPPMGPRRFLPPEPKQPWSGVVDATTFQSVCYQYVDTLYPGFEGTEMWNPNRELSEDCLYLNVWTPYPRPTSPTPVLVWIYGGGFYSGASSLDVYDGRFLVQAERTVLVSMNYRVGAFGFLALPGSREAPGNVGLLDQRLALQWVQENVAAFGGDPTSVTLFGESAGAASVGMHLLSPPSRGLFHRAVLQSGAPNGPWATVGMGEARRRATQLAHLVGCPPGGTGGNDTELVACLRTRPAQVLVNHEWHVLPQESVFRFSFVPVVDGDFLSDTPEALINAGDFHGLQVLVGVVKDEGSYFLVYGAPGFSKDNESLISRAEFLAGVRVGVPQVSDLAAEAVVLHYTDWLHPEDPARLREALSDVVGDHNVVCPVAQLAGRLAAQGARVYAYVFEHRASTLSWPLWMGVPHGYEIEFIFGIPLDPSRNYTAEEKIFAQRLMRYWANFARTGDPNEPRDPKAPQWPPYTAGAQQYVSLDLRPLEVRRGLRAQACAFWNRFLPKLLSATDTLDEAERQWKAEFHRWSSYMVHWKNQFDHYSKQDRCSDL

In the first test the target is Acetylcholinesterase (Homo sapiens) (UniProt P22303). As to the kind of experiment: Acetylcholinesterase (AChE) small molecule antagonists: colormetric cell-based qHTS assay (AID 1347395). Further: nearly all actives have a fitted effect of over 30% in size. The note with it: SH-SY5Y cells AChE activity, colorimetric (Ellman); series mostly up to 115 µM. In a few lines:
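Colorimetric read-out: DTNB detects thiocholine released when cellular AChE in SH-SY5Y cells hydrolyses acetylthiocholine. Cells attached overnight, received compound for 30 min at 37 C, then substrate mix for 90 min at 37 C.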
(In general: qHTS replaces the single test concentration by a dilution series.)
In the case of `CC(=O)c1ccc(C(C)=O)cc1`, the Potency result is “inactive”.
Still for that read-out and setting: then `CCCCC(CC)CN1CN(CC(CC)CCCC)CC(C)(N)C1` (stereo unspecified), with “inactive”; and `CCCCCCCC(OC)OC`, with “inactive”.
`NC(=O)Cc1cccc(C(=O)c2ccccc2)c1N`: the Potency result is “inactive”.
On the same count and under the same terms, to `CN1C(=O)CC(C)(c2ccccc2)C1=O` (stereo unspecified) belongs “inactive”.
As to `[O-][n+]1ccccc1SSc1cccc[n+]1[O-]`, the activity, negative = inhibition is -9.35% [at 23.6 µM].
With `CCOC(=O)Cn1c(=O)sc2cccc(Cl)c21`, the Potency result is “inactive”.
Take `Cn1c(=O)[nH]c2ncn(C)c2c1=O`: the Potency result is “inactive”.
Still for that read-out and setting: then `CC1(N)CCC(C(C)(C)N)CC1` (stereo unspecified), with “inactive”; and `C=C(C)C(=O)OCCC(C)OC(=O)C(=C)C` (stereo unspecified), with “inactive”.
`O=c1cc(-c2ccccc2)oc2ccccc12`: the Potency result was “inactive”.
Still for that read-out and setting: to `COc1nccnc1CC(C)C` belongs “inactive”.
As to `CC(=O)NS(=O)(=O)c1ccc(N)cc1`, the Potency result is “inactive”.
Still for that read-out and setting: to `COc1ccc(C(Cl)=C(c2ccc(OC)cc2)c2ccc(OC)cc2)cc1` belongs “inactive”; to `CC1(C)[C@@H](O[C@H]2O[C@H](C(=O)O)[C@@H](O)[C@H](O)[C@H]2O[C@@H]2O[C@H](C(=O)O)[C@@H](O)[C@H](O)[C@H]2O)CC[C@]2(C)[C@H]3C(=O)C=C4[C@@H]5C[C@@](C)(C(=O)O)CC[C@]5(C)CC[C@@]4(C)[C@]3(C)CC[C@@H]12`, “inactive”.
With `CC(=O)Oc1ccc2c(c1)CC[C@@H]1[C@@H]2CC[C@]2(C)[C@@H](O)CC[C@@H]12`, the Potency result was “inactive”.

For a further test the target is unchanged. As to the kind of experiment: Acetylcholinesterase (AChE) small molecule antagonists: enzyme-based qHTS assay (AID 1347397). Further: nearly all actives have a fitted effect of over 55% in size. The following applies: Potency: AChE enzyme activity inhibition; outcome: AChE enzyme activity inhibition; series mostly up to 115 µM. A digest of the protocol:
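Human recombinant acetylcholinesterase; substrate acetylthiocholine; thiocholine quantified with DTNB (colorimetric). Compound preincubation 30 min RT; reaction 10 min RT.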
As to `CN(C)C=O`, the Potency result is “inactive”.
In the case of `CC(=O)Oc1ccc(C(=C2CCCCC2)c2ccc(OC(C)=O)cc2)cc1`, the Potency result is “inactive”.
`[Cl][Bi]([Cl])([c]1ccccc1)([c]1ccccc1)[c]1ccccc1`: the Potency entry was “inactive”.
Take `CCCCCCCC/C=C\CCCCCCCC(=O)NCc1ccc(O)c(OC)c1`: the Potency result is “inactive”.
On the same count and under the same terms, then `C=CC(C)(C)O`, with “inactive”; and `CC(=O)c1ccc2c(c1)N(CCCN(C)C)c1ccccc1S2`, with “inactive”.
Same read-out and setting: to `CCCCOC(=O)C(C)OC(=O)CCC` (stereo unspecified) belongs “inactive”.
Same read-out and setting: then `CCc1c(C(=O)O)c(=O)cnn1-c1ccc(Cl)cc1`, with “inactive”; and `CCNC(=O)/C=C/c1cccc(Br)c1`, with “inactive”; and `CC(=O)[O][Al][O]C(C)=O`, with “inactive”.
As to `CCC(=O)O[C@@H]1C[C@H]2CC[C@]1(C)C2(C)C`, the Potency result is “inactive”.
As for `C1COCO1`, the Potency entry was “inactive”.
The same measure, in the same setting: then `S=c1nc[nH]c2nc[nH]c12`, with “inactive”.
Same read-out and setting: to `CC12CCC(C1)C(C)(C)C2O` (stereo unspecified) belongs “inactive”.
Take `O=C(Nc1ccccc1)Nc1ccccc1`: the Potency entry is “inactive”.
Regarding `CCCc1c2oc(C(=O)O)cc(=O)c2cc2c(=O)cc(C(=O)O)n(CC)c12`, the Potency entry is “inactive”.
The same measure, in the same setting: then `CC(C)Cn1cnc2c1c(=O)n(C)c(=O)n2C`, with “inactive”.
Still for that read-out and setting: then `Cc1c(Nc2ncccc2C(=O)O)cccc1C(F)(F)F`, with “inactive”; and `CC1=C2[C@@H]([C@H](C)CC[C@H]2/C=C(\C)C(=O)O)[C@H](O)C1`, with “inactive”.
For the molecule `CCC(C)(C)c1ccc(CC(C)CN2C[C@@H](C)O[C@@H](C)C2)cc1` (stereo partly specified), the Potency result was “inactive”.
On the same count and under the same terms, then `CC(CCO)CCc1ccccc1` (stereo unspecified), with “inactive”; and `CCOCC(=O)O`, with “inactive”.
On the same count and under the same terms, to `ClC1=C(Cl)C1(Cl)Cl` belongs “inactive”; to `O=C(O)CP(=O)(O)O`, “inactive”; to `CC(=O)c1ccc(C(C)=O)cc1`, “inactive”.
Same read-out and setting: to `CCCCC(CC)CN1CN(CC(CC)CCCC)CC(C)(N)C1` (stereo unspecified) belongs “inactive”; to `CCCCCCCC(OC)OC`, “inactive”; to `NC(=O)Cc1cccc(C(=O)c2ccccc2)c1N`, “inactive”.
Regarding `CN1C(=O)CC(C)(c2ccccc2)C1=O` (stereo unspecified), the Potency result is “inactive”.
Regarding `[O-][n+]1ccccc1SSc1cccc[n+]1[O-]`, the activity change, negative = inhibition is -9.5% [at 23.6 µM].
Regarding `CCOC(=O)Cn1c(=O)sc2cccc(Cl)c21`, the Potency entry was “inactive”.
Take `Cn1c(=O)[nH]c2ncn(C)c2c1=O`: the Potency result is “inactive”.
The same measure, in the same setting: then `CC1(N)CCC(C(C)(C)N)CC1` (stereo unspecified), with “inactive”.
For `C=C(C)C(=O)OCCC(C)OC(=O)C(=C)C` (stereo unspecified), the Potency entry was “inactive”.
In the case of `O=c1cc(-c2ccccc2)oc2ccccc12`, the Potency entry is “inactive”.
Same read-out and setting: then `COc1nccnc1CC(C)C`, with “inactive”; and `CC(=O)NS(=O)(=O)c1ccc(N)cc1`, with “inactive”; and `COc1ccc(C(Cl)=C(c2ccc(OC)cc2)c2ccc(OC)cc2)cc1`, with “inactive”.
Turning to `CC1(C)[C@@H](O[C@H]2O[C@H](C(=O)O)[C@@H](O)[C@H](O)[C@H]2O[C@@H]2O[C@H](C(=O)O)[C@@H](O)[C@H](O)[C@H]2O)CC[C@]2(C)[C@H]3C(=O)C=C4[C@@H]5C[C@@](C)(C(=O)O)CC[C@]5(C)CC[C@@]4(C)[C@]3(C)CC[C@@H]12`, the Potency entry is “inactive”.
As for `CC(=O)Oc1ccc2c(c1)CC[C@@H]1[C@@H]2CC[C@]2(C)[C@@H](O)CC[C@@H]12`, the Potency result was “inactive”.

For a further test the target is unchanged. As to the kind of experiment: Acetylcholinesterase (AChE) small molecule antagonists: fluorescence cell-based qHTS assay (AID 1347398). Further: nearly all actives have a fitted effect of over 50% in size. Further: potency means the concentration at half of the fitted maximal effect. The following applies: SH-SY5Y cells; Potency: AChE activity; outcome: AChE activity; series mostly up to 115 µM. A digest of the protocol: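 Thiocholine generated from acetylthiocholine by SH-SY5Y cell AChE is detected with Thiolite Green (Ex/Em 490/520 nm) after 40 min at room temperature, following 30 min compound pretreatment at 37 C.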
As to `CN(C)C=O`, the Potency entry was “inactive”.
Same read-out and setting: then `CC(=O)Oc1ccc(C(=C2CCCCC2)c2ccc(OC(C)=O)cc2)cc1`, with “inactive”.
With `[Cl][Bi]([Cl])([c]1ccccc1)([c]1ccccc1)[c]1ccccc1`, the Potency entry was “inactive”.
On to `CCCCCCCC/C=C\CCCCCCCC(=O)NCc1ccc(O)c(OC)c1`, for which the Potency result is “inactive”.
With `C=CC(C)(C)O`, the Potency result is “inactive”.
On the same count and under the same terms, then `CC(=O)c1ccc2c(c1)N(CCCN(C)C)c1ccccc1S2`, with “inactive”; and `CCCCOC(=O)C(C)OC(=O)CCC` (stereo unspecified), with “inactive”.
Regarding `CCc1c(C(=O)O)c(=O)cnn1-c1ccc(Cl)cc1`, the Potency result was “inactive”.
Same read-out and setting: to `CCNC(=O)/C=C/c1cccc(Br)c1` belongs “inactive”; to `CC(=O)[O][Al][O]C(C)=O`, “inactive”; to `CCC(=O)O[C@@H]1C[C@H]2CC[C@]1(C)C2(C)C`, “inactive”.
For the molecule `C1COCO1`, the Potency result is “inactive”.
As to `S=c1nc[nH]c2nc[nH]c12`, the Potency result is “inactive”.
Same read-out and setting: to `CC12CCC(C1)C(C)(C)C2O` (stereo unspecified) belongs “inactive”; to `O=C(Nc1ccccc1)Nc1ccccc1`, “inactive”; to `CCCc1c2oc(C(=O)O)cc(=O)c2cc2c(=O)cc(C(=O)O)n(CC)c12`, “inactive”.
On the same count and under the same terms, to `CC(C)Cn1cnc2c1c(=O)n(C)c(=O)n2C` belongs “inactive”; to `Cc1c(Nc2ncccc2C(=O)O)cccc1C(F)(F)F`, “inactive”; to `CC1=C2[C@@H]([C@H](C)CC[C@H]2/C=C(\C)C(=O)O)[C@H](O)C1`, “inactive”.
Same read-out and setting: to `CCC(C)(C)c1ccc(CC(C)CN2C[C@@H](C)O[C@@H](C)C2)cc1` (stereo partly specified) belongs “inactive”; to `CC(CCO)CCc1ccccc1` (stereo unspecified), “inactive”; to `CCOCC(=O)O`, “inactive”.
For the molecule `ClC1=C(Cl)C1(Cl)Cl`, the Potency entry was “inactive”.
The same measure, in the same setting: then `O=C(O)CP(=O)(O)O`, with “inactive”; and `CC(=O)c1ccc(C(C)=O)cc1`, with “inactive”; and `CCCCC(CC)CN1CN(CC(CC)CCCC)CC(C)(N)C1` (stereo unspecified), with “inactive”.
Still for that read-out and setting: to `CCCCCCCC(OC)OC` belongs “inactive”.
On to `NC(=O)Cc1cccc(C(=O)c2ccccc2)c1N`, for which the Potency result is “inactive”.
Same read-out and setting: to `CN1C(=O)CC(C)(c2ccccc2)C1=O` (stereo unspecified) belongs “inactive”.
Still for that read-out and setting: to `[O-][n+]1ccccc1SSc1cccc[n+]1[O-]` belongs 12 µM (active).
The same measure, in the same setting: then `CCOC(=O)Cn1c(=O)sc2cccc(Cl)c21`, with “inactive”; and `Cn1c(=O)[nH]c2ncn(C)c2c1=O`, with “inactive”.
For `CC1(N)CCC(C(C)(C)N)CC1` (stereo unspecified), the Potency entry was “inactive”.
On the same count and under the same terms, to `C=C(C)C(=O)OCCC(C)OC(=O)C(=C)C` (stereo unspecified) belongs “inactive”; to `O=c1cc(-c2ccccc2)oc2ccccc12`, “inactive”.
As to `COc1nccnc1CC(C)C`, the Potency result was “inactive”.
Turning to `CC(=O)NS(=O)(=O)c1ccc(N)cc1`, the Potency entry is “inactive”.
On the same count and under the same terms, to `COc1ccc(C(Cl)=C(c2ccc(OC)cc2)c2ccc(OC)cc2)cc1` belongs “inactive”; to `CC1(C)[C@@H](O[C@H]2O[C@H](C(=O)O)[C@@H](O)[C@H](O)[C@H]2O[C@@H]2O[C@H](C(=O)O)[C@@H](O)[C@H](O)[C@H]2O)CC[C@]2(C)[C@H]3C(=O)C=C4[C@@H]5C[C@@](C)(C(=O)O)CC[C@]5(C)CC[C@@]4(C)[C@]3(C)CC[C@@H]12`, “inactive”; to `CC(=O)Oc1ccc2c(c1)CC[C@@H]1[C@@H]2CC[C@]2(C)[C@@H](O)CC[C@@H]12`, “inactive”.
